Most compounds without a hit are left out; they make up all but 8.1% or so of the library.
KB-V1 cytotox: kills drug-selected multidrug resistant KB-V1 cells | KB-V1 MDR cells viability, CellTiter-Glo, 72 h | 400,000 compounds, 3.4% hits | Potency, µM (top dose mostly 46.1 µM), most hits filed as cytotoxic; note: % is set by controls: 0 for no effect and ±100 for the full control effect; nearly all actives have a fitted effect of over 60% in size
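KB-V1, DMEM (no phenol red) + 10% FBS; cpd pin-transferred, titration series; 72 h, 37 degrees C; CellTiter-Glo, luminescence. Data normalized, curve-fit.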
ELG1 repair inh: blocks ELG1-dependent DNA repair in HEK293T cells; HEK293T ELG1-luciferase reporter, luminescence, 16 h; DNA damage induced by 5-fluorouridine; Potency, µM (series often up to 46.1 µM), inactives show at the highest dose activity change, negative = inhibition, usual class: inhibitors; 330,000 compounds, 2.3% hits; note: % is set by controls: 0 for no effect and ±100 for the full control effect; nearly all actives have a fitted effect of over 55% in size
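Step one: seed 2,000 cells per well. Step two: pin-transfer compound or DMSO alongside 5-fluorouridine. Step three: incubate 16 hr, 37 °C, 5% CO2. Step four: add ONE-Glo, wait 30 min, read luminescence.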
MCF10A rerep: inducers of DNA re-replication in MCF 10A breast cells; MCF 10A DNA re-replication, Hoechst nuclear intensity, 48 h; Potency, µM (doses to about 46.1 µM), inactives show at the top dose activity, positive = re-replication, most hits filed as activators; 350,000 compounds, 2.9% hits; note: % of control where 0% means no effect; nearly all actives have a fitted effect of over 50% in size
KB-3-1 tox: kills parental KB-3-1 adenocarcinoma cells | KB-3-1 viability, CellTiter-Glo ATP luminescence, 72 h | Potency, µM (doses to about 46.1 µM), hits mostly cytotoxic | 400,000 compounds, 1.4% hits | AID 1347075; note: % is set by controls: 0 for no effect and ±100 for the full control effect; nearly all actives have a fitted effect of over 60% in size
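KB-3-1 parental drug-naive adenocarcinoma cells in DMEM/10% FBS, incubated 72 h at 37 C with pin-transferred compounds across a concentration series. Viability by CellTiter-Glo luminescence; concentration-response curves fitted after normalization.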
SW480 rerep: inducers of DNA re-replication in SW480 colon cancer cells | SW480 DNA re-replication, Hoechst DNA content imaging, 48 h | Potency, µM (doses to about 46.1 µM), without a hit: top-dose re-replication activation, usual class: activators | 340,000 compounds, 1.8% hits; note: % of control where 0% means no effect; nearly all actives have a fitted effect of over 55% in size
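Readout is total intensity of Hoechst-stained nuclei, excited at 405 nm and collected at 500-530 nm. Compound treatment lasted 48 hr at 37 C in 5% CO2 before staining.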
Numbers without * were called inactive; i = inactive; ? = inconclusive; · = no result given; [ ] = remark or other dose. Calls come from the whole dose curve; as a rule, active = well fitted curve in the direction sought with a large enough effect; inconclusive = small, poorly fitted or top-dose-only effect, or another doubt; inactive = no such curve, though single readings can be large; an effect the other way counts as inactive or inconclusive. Potency is the fitted concentration of half-maximal effect.

SMILES	KB-V1 cytotox	ELG1 repair inh	MCF10A rerep	KB-3-1 tox	SW480 rerep
N#CC1c2ccccc2C=CN1C(=O)N(c1ccccc1)c1ccccc1 (stereo not given)	20.6µM*	·	3.26µM*	?	?
CCCN(CCC)S(=O)(=O)c1ccc(Cl)c([N+](=O)[O-])c1	i	?	?	i	6.4%
N#C/C(=C/c1ccncc1)c1nc2ccccc2s1	i	4.7%	?	i	1.3%
C[C@@H](C(=O)NCc1ccccn1)[C@H]1C[C@]1(C)[C@H](NC(=O)OCc1ccccc1)c1ccccc1	?	?	20.6µM*	i	-1.8%
COc1ccc(-c2nnc(SCC(=O)Nc3ccc(C)cc3)n2C)cc1	i	-18.9%	-7.6%	i	1.8%
O=C(CN1CCC(C(=O)c2ccc(F)cc2)CC1)Nc1ccccc1	4.61µM*	-14.2%	1.9%	i	0.6%
COc1ccc(-n2nc3c(c2NC(=O)c2c(-c4ccccc4Cl)noc2C)CS(=O)(=O)C3)cc1	9.2µM*	-0.5%	7.3%	i	3.0%
CC1CCC(C(C)C)C(OC(=O)Cn2c(-c3ccccc3)[n+](C)c3ccccc32)C1 (stereo not given)	i	6.51µM*	18.4µM*	14.6µM*	14.6µM*
COCCn1c(=S)[nH]c2cc(C(=O)N3CCC(C(N)=O)(N4CCCCC4)CC3)ccc2c1=O	i	-1.9%	-2.0%	i	-2.1%
CCOC(=O)CN(Cc1ccccc1)S(=O)(=O)c1ccc(NC(C)=O)cc1	14.6µM*	-19.0%	-4.3%	i	-8.6%
COc1ccccc1CNC(=O)C1CCN(c2ncnc3c2nc2n3CCCCC2)CC1	i	?	-1.7%	i	25.9%
Cc1ccc(S(=O)(=O)N2CCOCC2)cc1NC(=O)COc1ccc(C(=O)c2ccccc2)cc1	i	?	2.2%	?	7.9%
COc1ccc(C(=O)NC2CCCCC2)cc1OC1CCN(C(C)C)CC1	i	4.8%	1.2%	i	-3.5%
COc1cccc(/C=N/NC(=O)c2nnn(-c3nonc3N)c2C(C)C)c1OCc1ccc(F)cc1	i	?	20.6µM*	i	?
CCOc1cc(C(=O)OCC(=O)Nc2cccc(S(=O)(=O)NC3=NCCCCC3)c2)cc(OCC)c1OCC	8.2µM*	?	7.6%	i	-0.6%
CCCC(NC(=O)c1ccc(Br)o1)c1nc2ccccc2[nH]1 (stereo not given)	i	9.0%	-5.0%	i	1.5%
CCOC(=O)[C@]12CCCC=C1N(Cc1cccc3ccccc13)C(=O)[C@H](CC(=O)NCCCN1CCCC1=O)C2	?	·	·	i	·
CN(Cc1ccc(OC(F)F)cc1)C(=O)c1cccc(S(=O)(=O)N2CCN(Cc3ccccc3)CC2)c1	?	·	-16.4%	14.6µM*	-68.4%
Clc1ccccc1-c1nnc(SCc2nc(-c3ccccc3)no2)n1-c1ccccc1	i	·	·	?	·
Cc1sc2ncnc(N3CCC(C(=O)N(C)CC(=O)Nc4ccccc4Cl)CC3)c2c1C	?	7.3µM*	7.2%	?	16.2%
CCCCn1c(SCC(=O)N2c3ccccc3CCc3ccccc32)nc2c1c(=O)n(C)c(=O)n2C	?	20.6µM*	9.2%	i	-1.6%
CC1CCN(CC(=O)N2CCN(c3ccccc3)CC2)CC1	i	-4.3%	-9.9%	i	1.1%
CNC(=O)c1ccc2nc(-c3cccc(C)c3)c(-c3cccc(C)c3)nc2c1	i	·	·	i	·
Oc1cccc(C=NN=C2c3ccccc3-c3ccccc32)c1	18.4µM*	·	?	i	-4.8%
CCc1ccccc1NC(=O)CCn1nc(C)c2c(C)n(-c3ccccc3)nc2c1=O	i	·	·	i	·
Cc1c(Cl)ccc(S(=O)(=O)NCCCn2ccnc2)c1Cl	i	-16.0%	?	i	?
Cc1cccc(C(=O)NCC(=O)OCc2nc(N)nc(Nc3ccccc3C)n2)c1	i	5.2%	-3.3%	i	-4.4%
CN(C)c1ccc(-c2nc3ccccn3c2/N=C/c2ccc(Br)cc2)cc1	9.2µM*	?	-1.9%	14.6µM*	?
